# Rows were chosen to be rich in hits. Some 32% of all compounds tested hit in one or more screens of this group.
# CYP2C9 inhib: blocks human cytochrome P450 2C9. 96,000 tested, 20% active. inhibition, % at 5 µM. P11712. CYP2C9 Supersomes, luciferin-H conversion, luminescence. AID 777;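 active = blocking of liver enzyme CYP2C9 beyond about 50% at 5 µM, limit read from the data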
# Target sequence (P11712 whole entry, looked up): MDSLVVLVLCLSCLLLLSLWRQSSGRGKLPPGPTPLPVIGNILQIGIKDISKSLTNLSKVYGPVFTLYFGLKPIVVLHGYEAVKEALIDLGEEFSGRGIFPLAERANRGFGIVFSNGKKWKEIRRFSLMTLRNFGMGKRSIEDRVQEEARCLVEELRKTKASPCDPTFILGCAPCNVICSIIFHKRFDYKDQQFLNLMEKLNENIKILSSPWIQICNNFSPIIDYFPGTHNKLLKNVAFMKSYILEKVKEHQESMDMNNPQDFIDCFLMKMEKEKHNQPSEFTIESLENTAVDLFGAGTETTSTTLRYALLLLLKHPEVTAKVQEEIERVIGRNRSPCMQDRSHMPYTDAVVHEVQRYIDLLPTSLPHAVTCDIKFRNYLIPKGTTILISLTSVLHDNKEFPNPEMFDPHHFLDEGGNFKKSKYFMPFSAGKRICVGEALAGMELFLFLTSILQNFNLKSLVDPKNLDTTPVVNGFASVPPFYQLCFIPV
# PostGolgi yeast: growth inhibition of a yeast mutant, post-Golgi transport screen. 98,000 tested, 0.9% active. inhibition, % at 10 µM. post-Golgi transport phenotypic cell assay;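 note: yeast cells grown in 1536-well plates; yeast grown about 18 h at 30C before absorbance read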
# CYP2C9 activ: CYP2C9 (human) activation; AID 1024; activation factor at 5 µM; recombinant CYP2C9, luciferin-H conversion, luminescence; hits give high values; factor 1 = untreated enzyme, 0 = blocked; P11712; 96,000 tested, 1.4% active;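 active = activation factor of 2 or more for CYP2C9 at a 5 µM dose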;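 note: 0 = sulfaphenazole-blocked wells and 1 = vehicle-only wells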
# PostGolgi ctrl: inhibits growth of the yeast control strain | efflux-deficient yeast background strain, growth absorbance A615, 16 h | inhibition, % at 10 µM | 98,000 tested, 5% active | AID 738
# CYP2C19 inhib: blocks human cytochrome P450 2C19 | P33261 | CYP2C19 Supersomes, luciferin-H EGE luminescence, 30 min | inhibition, % at 5 µM | 96,000 tested, 21% active;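 active = CYP2C19 inhibition above a set limit at 5 µM in the primary screen, cut at about 50% in these data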;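 note: plate controls were negative control wells for no effect and 2.5 mM tranylcypromine positive control for full effect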
# CYP2C19 act: cytochrome P450 2C19 (human) activation | activation factor at 5 µM | recombinant CYP2C19, luciferin-H EGE luminescence; hits give high values; 0 = fully inhibited enzyme, 1 = untreated enzyme | 96,000 tested, under 10 active | P33261;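 active = activation factor of at least 2 at 5 µM in the primary screen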;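 note: 0 = wells with 2.5 mM tranylcypromine and 1 = vehicle-only wells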
# Active calls of the source: *; / = no result shown. Cut-off read from the data, not from the text of the source, unless noted: active = inhibition above about 30%; inactive = the rest.
SMILES,CYP2C9 inhib,PostGolgi yeast,CYP2C9 activ,PostGolgi ctrl,CYP2C19 inhib,CYP2C19 act
CCCCP(=O)(CCCC)Cc1ccccc1,4,13,1,13,0,1
COC(=O)CSc1nc2ccccc2nc1SCC(=O)OC,25,0,0.8,4,54*,0.5
CC(=O)c1ccc(NC(=O)c2ccc3nc(-c4ccco4)c(-c4ccco4)nc3c2)cc1,27,-1,0.7,-3,6,0.9
CCOC(=O)c1c(-c2ccc(C)o2)csc1NC(=O)CSc1nnnn1-c1ccccc1,96*,5,0,7,80*,0.2
Cc1cc(=O)oc2cc(OCC(=O)N3CCCc4ccccc43)ccc12,75*,-6,0.2,2,44,0.6
Cc1cc(-c2ccco2)c(C#N)c2nc3ccccc3n12,5,25,1,83*,4,1
COc1ccc2nc(Nc3nc(CSc4nnnn4-c4ccccc4)cc(=O)[nH]3)nc(C)c2c1,22,12,0.8,23,29,0.7
Cc1cc(C(=O)CN2C(=O)NC3(CCCc4ccccc43)C2=O)c(C)n1C (stereo not given),72*,-9,0.3,-3,32,0.7
COc1ccc(NC(=O)c2ccccc2NC(=O)c2ccco2)c(OC)c1,59*,-4,0.4,15,24,0.8
O=C(O)CCC(=O)c1cccc2ccccc12,-21,/,1.2,/,-5,1.1
CN1C(=O)CC(N2CCC(c3nc4ccccc4[nH]3)CC2)C1=O (stereo not given),-1,6,1,-1,-3,1
Cc1cc(C)c2cc(CN(Cc3cccnc3)C(=O)c3ccc(F)cc3)c(Cl)nc2c1,46,-4,0.5,10,52*,0.5
Cc1nc(SCc2ccccc2)c(C(F)(F)F)c(=O)[nH]1,44,-5,0.6,-1,48,0.5
N#Cc1ccsc1NC(=O)COC(=O)CCCSc1nc2ccccc2s1,35,-5,0.6,6,18,0.8
CCS(=O)(=O)c1nc2ccccc2n1CC(=O)N1CCCCC1,/,9,/,4,/,/
Cc1c(OCc2ccccc2)c(=O)ccn1Cc1ccccc1,37,6,0.6,4,68*,0.3
CCOc1cc(C2C(C#N)=C(N)OC3CCCC(=O)C32)ccc1OCCN1CCOCC1 (stereo not given),-10,1,1.1,24,-7,1.1
Cn1c(=O)oc2cc(C(=O)c3ccccc3)ccc21,-13,8,1.1,-3,20,0.8
O=C(Nc1ccc(-n2nncc2-c2ccco2)cc1)c1cccc(F)c1,72*,12,0.3,14,96*,0
CN1c2ccccc2N(C)C1c1ccc2c(c1)OCO2,-2,-9,1,6,5,0.9
CCCC(CCC)C(=O)NNc1cc(=O)c2c(=O)n(C)c(=O)n(C)c2[nH]1,16,-2,0.8,1,-1,1
O=C(O)COc1ccc(Cl)cc1CO,-9,1,1.1,4,-21,1.2
O=C1CC(c2ccco2)CC2=C1C=Nc1ccccc1N2 (stereo not given),76*,-5,0.2,8,63*,0.4
Cc1nnc(SC(C)C(=O)Nc2ccc(S(=O)(=O)N3CCCCCC3)cc2)s1 (stereo not given),44,-2,0.6,13,25,0.7
CC(C)(C)c1ccc(Cn2ccc(-c3ccc4c(c3)OCO4)n2)cc1,16,21,0.8,15,9,0.9
SMILES,CYP2C9 inhib,PostGolgi yeast,CYP2C9 activ,PostGolgi ctrl,CYP2C19 inhib,CYP2C19 act
COc1ccccc1-c1cc(C(=O)NCc2ccccc2)no1,-177,9,2.8*,26,38,0.6
COc1ccc(-c2noc(CN(C(=O)c3cccs3)C(C)C)n2)cc1,68*,-20,0.3,6,34,0.7
Cc1cc(C)nc(SCC(=O)c2ccc(O)cc2O)n1,-33,5,1.3,4,44,0.6
Cc1ccc2cccc(SCC(=O)NCc3ccco3)c2n1,-51,3,1.5,14,82*,0.2
COc1ccc(C2CC(c3ccccc3)=NN2C(=O)c2cccs2)cc1 (stereo not given),3,-16,1,67*,-8,1.1
CCOc1ccccc1C1CC(=O)NC2=C1C(=O)CC(C)(C)C2 (stereo not given),13,20,0.9,10,21,0.8
O=C(NCCc1ccc(Cl)cc1)C1CCN(S(=O)(=O)N2CCCCC2)CC1,51*,-5,0.5,2,31,0.7
COc1cccc(Nc2nc(N)nc(-c3oc4ccccc4c3C)n2)c1,32,26,0.7,77*,-5,1.1
CCOc1ccccc1C(=O)NC(C(=O)Nc1ccccc1N1CCOCC1)C(C)C (stereo not given),73*,1,0.3,9,38,0.6
CCOC(=O)CN(C(=O)CSc1nnc2c(n1)[nH]c1ccc(OC)cc12)c1ccc(F)cc1,34,4,0.7,2,20,0.8
O=C(CC(=O)N1CCN(c2ccccn2)CC1)Nc1ccc2nc3n(c(=O)c2c1)CCCCC3,78*,0,0.2,2,28,0.7
COc1ccc(C(=O)NCCc2cn3ccc(C)cc3n2)cc1,24,0,0.8,-1,75*,0.3
Cc1ccc(CNC(=O)C(C)OC(=O)c2cccs2)cc1 (stereo not given),68*,4,0.3,16,77*,0.2
O=C(Nc1nccs1)C1CCCN(S(=O)(=O)c2cccc3cccnc23)C1 (stereo not given),8,2,0.9,5,45,0.5
CCc1nnc(NC(=O)CSc2nnc(-c3ccoc3C)n2-c2ccccc2)s1,83*,0,0.2,-3,94*,0.1
O=C(Cn1cnc2c(nnn2Cc2ccc(F)cc2)c1=O)N1CCCCC1,3,-4,1,-2,6,0.9
CCC1CCc2c(c3ccccc3[nH]c2=O)O1 (stereo not given),16,-13,0.8,30*,14,0.9
Cc1noc(C)c1COc1cccc(C(=O)OCCOc2ccc(F)cc2)c1,89*,-1,0.1,21,98*,0
Cc1cccc(Oc2coc3cc(OC(=O)c4cccs4)ccc3c2=O)c1,-79,-6,1.8,9,34,0.7
CC1(C)CN=C(N2CCN(C3=NCC(C)(C)S3)CC2)S1,4,/,1,/,9,0.9
COc1ccccc1C(O)Cc1nc2ccccc2n1C (stereo not given),8,6,0.9,2,95*,0.1
COc1ccc(CNC(=O)c2cc(-c3ccccc3OC)on2)cc1,-165,1,2.7*,16,-2,1
